In PubChem BioAssay AID1159580 (chemical genetic matrix, 2015):
Several values for one entry are separate records, joined by “and”; a condition that tells them apart may be missing. Equal entries are not always repeated. The campaign covered roughly 5,500 compounds. About 2,000 (36%) were called active. Not shown: some 18% with an inconclusive outcome. Rule as the data show it: active = normalized growth mostly below about 0.91 (no sharp cut-off); inconclusive = no clear call, values can overlap the other calls; inactive = mostly above about 0.92. The list shows a part of the results.

Assay: chemical genetic growth profiling, strain panel (AID 1159580);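 also: tested at 20 µM; growth read once vehicle control cultures reached saturation at 30 °C; 1 = growth at the plate median or of vehicle wells; lower values mean less growth of the strain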
Conditions: S. cerevisiae deletion strains, growth OD

Measured: normalized growth

C/C=C/CC(C)C(O)C1C(=O)NC(CC)C(=O)N(C)CC(=O)N(C)C(CC(C)C)C(=O)NC(C(C)C)C(=O)N(C)C(CC(C)C)C(=O)NC(C)C(=O)NC(C)C(=O)N(C)C(CC(C)C)C(=O)N(C)C(CC(C)C)C(=O)N(C)C(C(C)C)C(=O)N1C (stereo not given)
inactive: locus YAL013W, strain DEP1, active compounds read low 0.998 | locus YAL021C, strain ccr4, active compounds read low 1.02 | locus YAL026C, strain drs2, active compounds read low 1 | locus YAL030W, strain snc1, active compounds read low 1.02 | locus YAL040C, strain CLN3, active compounds read low 1.04 | locus YBL061C, strain skt5, active compounds read low 1.01 | locus YBR009C, strain hhf1, active compounds read low 1.01 | locus YBR021W, strain FUR4, active compounds read low 1.02 | locus YBR023C, strain chs3, active compounds read low 1.01 | locus YBR171W, strain sec66, active compounds read low 1.01 | locus YBR229C, strain ROT2, active compounds read low 0.972 | locus YBR231C, strain swc5, active compounds read low 1.02 | locus YBR279W, strain paf1, active compounds read low 1.02 | locus YCL011C, strain gbp2, active compounds read low 1.01 | locus YCL016C, strain dcc1, active compounds read low 0.996 | locus YCL029C, strain bik1, active compounds read low 1.01 | locus YCL061C, strain MRC1 (second series), active compounds read low 0.983 | locus YCL061C, strain MRC1, active compounds read low 1.02 | locus YCL069W, strain vba3, active compounds read low 1.02 | locus YCR088W, strain abp1, active compounds read low 1.02 | locus YDL005C, strain med2, active compounds read low 1.01 | locus YDL035C, strain GPR1, active compounds read low 0.979 | locus YDL040C, strain nat1, active compounds read low 1.01 | locus YDL074C, strain BRE1, active compounds read low 0.937 | locus YDL101C, strain DUN1, active compounds read low 0.988 | locus YDL134C, strain PPH21, active compounds read low 0.983 | locus YDL192W, strain arf1, active compounds read low 1 | locus YDR001C, strain nth1, active compounds read low 1.01 | locus YDR069C, strain doa4, active compounds read low 1.03 | locus YDR101C, strain arx1, active compounds read low 1.02 | locus YDR150W, strain NUM1, active compounds read low 0.996 | locus YDR159W, strain sac3, active compounds read low 0.993 | locus YDR162C, strain NBP2, active compounds read low 0.952 | locus YDR195W, strain ref2 1.01 | locus YDR297W, strain sur2, active compounds read low 1.02 | locus YDR318W, strain mcm21, active compounds read low 1.03 | locus YDR334W, strain swr1, active compounds read low 1.02 | locus YDR335W, strain msn5, active compounds read low 1.02 | locus YDR388W, active compounds read low 1.03 | locus YDR392W, strain spt3, active compounds read low 0.873 | locus YDR502C, strain sam2, active compounds read low 1.01 | locus YEL003W, strain gim4, active compounds read low 1.02 | locus YEL037C, strain rad23, active compounds read low 1.06 | locus YEL061C, strain CIN8 (second series), active compounds read low 1 | locus YEL061C, strain CIN8, active compounds read low 0.996 | locus YER002W, strain NOP16, active compounds read low 0.966 | locus YER015W, strain faa2, active compounds read low 1.02 | locus YER016W, strain bim1, active compounds read low 1.02 | locus YER110C, active compounds read low 1.02 | locus YER111C, strain swi4, active compounds read low 0.99 | locus YER155C, strain BEM2 (second series), active compounds read low 0.952 | locus YER155C, strain BEM2, active compounds read low 1.03 | locus YER167W, strain BCK2, active compounds read low 1.03 | locus YFR010W, strain ubp6, active compounds read low 1 | locus YGL078C, strain dbp3, active compounds read low 1.02 | locus YGL086W, strain mad1, active compounds read low 1.02 | locus YGL167C, strain pmr1, active compounds read low 1.03 | locus YGL173C, strain kem1, active compounds read low 1.02 | locus YGL227W, strain vid30, active compounds read low 1.02 | locus YGL240W, strain doc1, active compounds read low 0.978 | locus YGL248W, strain PDE1, active compounds read low 0.985 | locus YGL253W, strain hxk2, active compounds read low 1.02 | locus YGR078C, strain PAC10, active compounds read low 0.964 and 1.01 | locus YGR135W, strain pre9, active compounds read low 0.991 | locus YGR229C, strain SMI1, active compounds read low 0.937 and 1.01 | locus YGR252W, strain gcn5, active compounds read low 0.913 | locus YHR013C, strain ard1, active compounds read low 1.03 | locus YHR027C, strain rpn1, active compounds read low 1.03 | locus YHR030C, strain SLT2, active compounds read low 1.02 and 0.977 | locus YHR079C, strain IRE1 (second series), active compounds read low 1.03 | locus YHR079C, strain IRE1, active compounds read low 0.991 | locus YHR094C, strain hxt1, active compounds read low 1.02 | locus YHR129C, strain ARP1, active compounds read low 1.01 | locus YHR142W, strain chs7, active compounds read low 1.02 | locus YHR200W, strain rpn10, active compounds read low 1.02 | locus YIL066C, strain RNR3, active compounds read low 0.986 | locus YIL073C, strain SPO22, active compounds read low 1.02 | locus YIL125W, strain kgd1, active compounds read low 1 | locus YIR030C, strain dcg1, active compounds read low 1.02 | locus YJL092W, strain hpr5, active compounds read low 1.02 | locus YJL095W, strain BCK1 (second series), active compounds read low 1.03 | locus YJL095W, strain BCK1, active compounds read low 0.908 and 0.989 | locus YJL115W, strain asf1, active compounds read low 1.02 | locus YJL129C, strain trk1, active compounds read low 1.08 | locus YJL134W, strain LCB3, active compounds read low 1 | locus YJL154C, strain vps35, active compounds read low 1.01 | locus YJL164C, strain tpk1, active compounds read low 1.04 | locus YJL166W, strain qcr8, active compounds read low 1.02 | locus YJL168C, strain set2, active compounds read low 1.03 | locus YJL187C, strain SWE1 (second series), active compounds read low 0.968 | locus YJL187C, strain SWE1, active compounds read low 1.02 | locus YJR043C, strain POL32, active compounds read low 1 | locus YJR066W, strain TOR1, active compounds read low 0.959
active: locus YDL185W, strain tfp1, active compounds read low 0.358 | locus YDR137W, strain rgp1, active compounds read low 0.637
